Holding throughout (experiment): NCI-60 one-dose screen, 48 h (100 = growth as untreated, 0 = no growth, -100 = all killed)
What all share (conditions): 10 µM unless noted

Assay [1] has as its system T-47D breast.
Assay [2] concerns BT-549 breast.
The test system of assay [3] is MDA-MB-435 melanoma.
Assay [4] relates to SW-620 colon.
The subject of assay [5] is MCF7 breast.
Assay [6] deals with HCT-116 colon.
Assay [7] concerns HCC-2998 colon.
The subject of assay [8] is KM12 colon.

“And” between values parts separate entries of the source, which are not always exact repeats. Identical values can stand only once. This is part of a sample that, as a whole, favours compounds with a hit. Of some 83,000 tested, about 20% had one in any assay.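 96-well plates, one dose, 48 hours. Percent growth reported; active if below 10.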 The source made the active and inactive calls.

Consider `FC(F)(F)Sc1ccc(/C=C/c2cc(/C=C/c3ccc(SC(F)(F)F)cc3)n(-c3ccccc3)n2)cc1`, for which the growth in assay [1] was 84.3% (inactive); in assay [2], 103% (inactive); in assay [3], 91.7% (inactive); in assay [4], 94.9% (inactive); in assay [5] it was 89% (inactive); in assay [6] it was 94.3% (inactive). In addition, the results for the growth in assay [7] and in assay [8] were 101% (inactive) and 95.2% (inactive), respectively.

For `Cc1ccc(/C=C/c2c(C(=O)/C=C/c3ccccc3)c(C)nc3ccccc23)cc1`, the growth in assay [1] is 16.1% (inactive); in assay [2], 41.5% (inactive); in assay [3], -45.4% (active); in assay [4] it was 3.35% (active); in assay [5], 12.6% (inactive); in assay [6], -54.7% (active). In addition, the growth in assay [7] is 20.6% (inactive); in assay [8], 13.1% (inactive).

On to `C=C(CN1CC=CCC1)[C@@H]1CC[C@]2(COC(C)=O)CC[C@]3(C)[C@H](CC[C@@H]4[C@@]5(C)CC[C@H](O)C(C)(C)[C@@H]5CC[C@]43C)[C@@H]12`, for which the growth in assay [1] was 78.7% (inactive); in assay [2], 106% (inactive); in assay [3], 99.2% (inactive); in assay [4], 97.4% (inactive); in assay [5] it was 90.4% (inactive); in assay [6], 93.6% (inactive). In addition, the growth in assay [7] was 112% (inactive); in assay [8] it was 106% (inactive).

For `COc1ccc(N2CCN(S(=O)(=O)c3oc(-c4ccccc4)nc3C#N)CC2)cc1`, the growth was 73.1% (inactive) in assay [1]; 77.5% (inactive) in assay [2]; 65.2% (inactive) in assay [3]; 7.02% (active) in assay [4]; 31.2% (inactive) in assay [5]; 15.4% (inactive) in assay [6]. In addition, the growth in assay [7] is 100% (inactive); in assay [8], 104% (inactive).

On to `COC1=CC(=O)C(OC)=C(O)C1=O`, for which the growth was 89% (inactive) in assay [1]; 98.9% (inactive) in assay [2]; 101% (inactive) in assay [3]; 93.2% (inactive) in assay [4]; 91.5% (inactive) in assay [5]; 98.7% (inactive) in assay [6]. Also, the growth in assay [7] is 101% (inactive); in assay [8], 102% (inactive).

With `COc1ccc(-c2cc(-c3cccc(Cl)c3)c(C#N)c(=O)[nH]2)c(OC)c1`, the growth in assay [1] is 97.8% (inactive); in assay [2], 85.9% (inactive); in assay [3], 87.1% (inactive); in assay [4], 96.3% (inactive); in assay [5] it was 88.7% (inactive); in assay [6], 96.9% (inactive). In addition, the growth is 106% (inactive) in assay [7] and 102% (inactive) in assay [8].

With `COC(=O)c1[nH]nc(OC)c1C1(C(C#N)c2nc3ccccc3s2)CCCc2ccccc21` (configuration not stated), the growth in assay [1] is 84.1% (inactive); in assay [2], 88.2% (inactive); in assay [3], 104% (inactive); in assay [4] it was 104% (inactive); in assay [5] it was 84.8% (inactive); in assay [6] it was 104% (inactive). Moreover, the growth in assay [7] was 102% (inactive); in assay [8], 97% (inactive).

In the case of `O=C1Nc2ccccc2/C1=C/c1cccn1CCCCCn1c2ccccc2c(=O)c2ccccc21`, the growth is 1.55% (active) in assay [1]; 65.5% (inactive) in assay [2]; 93.6% (inactive) in assay [3]; 100% (inactive) in assay [4]; 1.17% (active) in assay [5]; 69.8% (inactive) in assay [6]. For the same compound, the growth in assay [7] was 42.5% (inactive); in assay [8], 12.1% (inactive).

Take `Clc1nccc2c(-c3csc(-c4c[nH]c5ccc(Br)cc45)n3)c[nH]c12`: the growth in assay [1] is 17.7% (inactive); in assay [2] it was 53.2% (inactive); in assay [3] it was 36.9% (inactive); in assay [4], -31.1% (active); in assay [5], 23.7% (inactive); in assay [6], 22.8% (inactive). Besides, the values for the growth in assay [7] and in assay [8] were 27.8% (inactive) and 17.1% (inactive), respectively.

Turning to `Fc1ccccc1-c1cnn2cc(-c3ccccc3)cnc12`, the growth was 98.1% (inactive) in assay [1]; 98.7% (inactive) in assay [2]; 75.6% (inactive) in assay [3]; 92.2% (inactive) in assay [4]; 68.1% (inactive) in assay [5]; 91.3% (inactive) in assay [6]. In addition, the growth in assay [7] is 92.8% (inactive); in assay [8] it was 59.3% (inactive).

`CCOC(=O)c1cc2c(n1Cc1cc(OC)cc(OC)c1Br)-c1nc(NC(C)=O)sc1CCC2`: the growth in assay [1] is 38.5% (inactive); in assay [2] it was 92.9% (inactive); in assay [3], 83.9% (inactive); in assay [4], 81.3% (inactive); in assay [5], 57.6% (inactive); in assay [6], 78.2% (inactive). For the same compound, the growth in assay [7] is 72.7% (inactive); in assay [8] it was 67.6% (inactive).

For `CN(C)c1ccc2nc3ccc(=O)cc-3sc2c1`, the growth is 28% (inactive) and 38.8% (inactive) in assay [1]; 52.5% (inactive) and 47.1% (inactive) in assay [2]; 40.7% (inactive) and -65.2% (active) in assay [3]; 31.9% (inactive) and 47.4% (inactive) in assay [4]; -1.53% (active) and 1.73% (active) in assay [5]; 2.57% (active) and 9.4% (active) in assay [6]. Besides, the growth in assay [7] was 18.1% (inactive) and 39.7% (inactive); in assay [8], 30.4% (inactive) and 32.8% (inactive).

Consider `COc1cc2cc(NCc3ccncc3)nc(C)c2cc1OC`, for which the growth in assay [1] is 71.2% (inactive); in assay [2] it was 77.9% (inactive); in assay [3], 106% (inactive); in assay [4], 107% (inactive); in assay [5], 93.4% (inactive); in assay [6] it was 93.1% (inactive). In addition, the values for the growth in assay [7] and in assay [8] were 106% (inactive) and 109% (inactive), respectively.

As to `C#CCOCC1CN(C)C(=O)O1` (configuration not stated), the growth in assay [1] was 126% (inactive); in assay [2], 131% (inactive); in assay [3] it was 101% (inactive); in assay [4], 97% (inactive); in assay [5], 90.2% (inactive); in assay [6], 119% (inactive). For the same compound, the growth is 109% (inactive) in assay [7] and 107% (inactive) in assay [8].

The record behind these values is PubChem BioAssay (NCI).
